Reference: PubChem BioAssay AID2783 (National Center for Advancing Translational Sciences (NCATS), 2010)
Inconclusive results are not listed. The call rests on the fitted dose curve; in most records, active means well fitted inhibition curve with a large enough effect in the polarisation, with a control signal flat (not every such curve was filed as active); inconclusive means small, poorly fitted or top-dose-only effect, or effect the other way, or a change in a side signal; inactive means no such curve, though single readings can be large or run the other way; the % refers to the polarisation.

Each molecule was assayed against Menin (Homo sapiens) (UniProt O00255) (assay: Confirmation of Inhibitors Targeting the Menin-MLL Interaction in MLL Related Leukemias: Competition With Fluorescein Labeled MLL-derived Peptide). Settings: Fluorescence polarization, fluorescein-MLL peptide displacement from menin; series mostly up to 100 µM; activity change, negative = inhibition: at the top concentration.
On the % scale 0 is the no-effect control and ±100 the full control effect.

Menin (Homo sapiens), sequence (O00255 whole entry, looked up): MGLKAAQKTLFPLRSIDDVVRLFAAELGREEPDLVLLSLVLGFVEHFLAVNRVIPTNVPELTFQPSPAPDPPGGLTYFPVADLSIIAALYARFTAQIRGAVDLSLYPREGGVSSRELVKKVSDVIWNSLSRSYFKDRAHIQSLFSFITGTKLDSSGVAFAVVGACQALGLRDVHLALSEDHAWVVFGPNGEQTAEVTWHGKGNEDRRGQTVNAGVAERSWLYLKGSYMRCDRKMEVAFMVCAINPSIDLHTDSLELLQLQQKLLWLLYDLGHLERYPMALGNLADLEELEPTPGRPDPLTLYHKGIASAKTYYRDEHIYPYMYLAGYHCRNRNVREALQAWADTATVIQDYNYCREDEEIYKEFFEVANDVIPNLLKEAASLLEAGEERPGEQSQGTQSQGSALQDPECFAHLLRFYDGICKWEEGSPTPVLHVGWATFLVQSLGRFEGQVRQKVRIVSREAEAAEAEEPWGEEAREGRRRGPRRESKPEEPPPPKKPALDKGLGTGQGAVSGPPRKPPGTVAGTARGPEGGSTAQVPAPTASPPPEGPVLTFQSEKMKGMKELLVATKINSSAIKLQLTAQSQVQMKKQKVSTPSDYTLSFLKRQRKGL

Activity change, negative = inhibition, inactive:
CCOC(=O)N1CCN(C(=O)c2oc3ccc(S(=O)(=O)N(CC)CC)cc3c2C)CC1 -1.38% [at 288 µM]
CC(C)Sc1nc(N2CCOCC2)c2c3c(sc2n1)COC(C)(C)C3 -14.8%
O=S(=O)(c1ccc(-c2csc(Nc3ccc(Br)cc3)n2)cc1)N1CCCC1 1.46% [at 288 µM]
CCCC(=O)NC(c1ccccc1Cl)c1ccc2cccnc2c1O (centres undefined) -1.78%
CCCN(CCC)CCCNC(=S)Nc1ccc2nc(N3CCCC3)cc(C)c2c1 -6.49%
Cc1ccc(F)c(C2C3C=CCC(C)C3C(=O)N2Cc2ccccc2)c1 (centres undefined) 10.6%
CN[C@H]1[C@H](O)[C@@H](O[C@@H]2[C@H](O)[C@@H](O[C@H]3OC(CN)=CC[C@H]3N)[C@@H](N)C[C@H]2N)OC[C@@]1(C)O -4.31%
Cn1c(=O)n(C)c2cc3[nH]cnc3cc21 3.61%
CC(NC(=O)c1cnc2ccccc2n1)c1ccccc1 (centres undefined) -12.7% [at 288 µM]
CCN(CC)c1nc(-c2ccc(C(=O)NN)cc2)nc(-c2ccc(C(=O)NN)cc2)n1 -6.99% [at 288 µM]
CCCOc1ccc(C(=O)NNC(=S)NC(=O)c2cc(-c3ccc(Cl)cc3)nc3ccccc23)cc1 -3.33% [at 288 µM]
O=C(N1CCOCC1)N1CCN(S(=O)(=O)c2ccc(Cl)cc2)CC1 -4.6%
O=C(Cn1nc(-c2ccccc2)ccc1=O)N1CCCCC1 2.68% [at 288 µM]
CC(c1ccccc1)c1nnc(NC(=O)Nc2ccccc2F)s1 (centres undefined) 0.65% [at 288 µM]
O=C(N/N=C/c1cn(-c2cccs2)nc1-c1ccccc1)c1ccccc1O 2.11% [at 288 µM]
c1ccc2c(c1)NCC1CCCN21 (centres undefined) -3.78%
O=C(Nc1cc(Br)ccc1O)c1cc(-c2cccs2)on1 3.78%
COC(=O)Cc1c(C)nc2nc(-c3ccc(OC)cc3)[nH]n2c1=O -3.09% [at 288 µM]
O=C1C(Cl)=C(NCCN2CCOCC2)C(=O)c2ncccc21 3.66% [at 288 µM]
O=C(Nc1ccc(F)c(Cl)c1)c1cc(-c2ccco2)on1 3.78%
O=[N+]([O-])CC(c1ccccc1)P(=O)(c1ccccc1)c1ccccc1 (centres undefined) -4.21%
Cc1ccc(C(C[N+](=O)[O-])c2c(C)[nH]n(-c3ccccc3)c2=O)cc1 (centres undefined) -2.87%
Cc1c(CCOC(=O)CC23CC4CC(CC(C)(C4)C2)C3)sc[n+]1Cc1ccc([N+](=O)[O-])cc1 -16.9% [at 288 µM]
COc1cc(OC)c2ccc(=O)oc2c1C(CCN1CCOCC1)c1ccc(N(C)C)cc1 (centres undefined) 3.48%
O=C(O)/C(=C\c1ccc(F)cc1)c1ccc(-c2ccccc2)cc1 5.91%
COc1cc(/C=C2/C(=O)N(c3ccc(Br)cc3)N=C2C)cc(OC)c1OC -0.325% [at 288 µM]
COc1ccccc1CC(=O)Nc1ccc(-c2noc(COc3ccc(Br)cc3)n2)cc1 11.3%
CC(=O)Nc1ccc(-c2cc(-c3ccc(NC(C)=O)cc3)nc(-c3ccc(NC(C)=O)cc3)n2)cc1 -13.7%
Cc1c(F)cccc1NS(=O)(=O)c1ccc2c(c1)c(C)cc(=O)n2C -15.3%
CCc1ccc(NC(=O)CSc2nc(O)cc(=O)n2C2CCCC2)cc1 -11.7%
CC1CN(c2c3c(nc4ncnn24)CCCC3)CC(C)O1 (centres undefined) -1.31%
COc1cccc(C(=O)/C=C/Nc2ccc(S(=O)(=O)Nc3ccc(C(C)=O)cc3)cc2)c1 19.2% [at 288 µM]
CC(=O)Nc1ccc(-c2cc3ccccc3o2)cc1 -1.48%
CN(C)c1ccc(N=Nc2ccc(C(=O)O)cc2)cc1 3.8%
